# Data taken from PubChem BioAssay (NCI).
# The panel holds about 79,000 compounds, 15% with a hit somewhere; the sample as a whole holds those more often. Unmarked numbers belong to inactive results. The source made the active and inactive calls. Rule as the data show it: active = growth inhibition above about 70%; inactive = the rest.
# Experiments:
# [1] = NCI Yeast Anticancer Drug Screen. Data for the rad50 strain (AID 155);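 also: 0% = growth of vehicle-only cultures of the same strain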; conditions: S. cerevisiae rad50 strain growth inhibition; at 50.0 µM; active compounds read high
# Outline: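 Genetically altered yeast (DNA repair pathway); compound treatment; growth inhibition vs vehicle ctrl.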
# [2] = NCI Yeast Anticancer Drug Screen. Data for the mec2-1 strain (AID 157); conditions: S. cerevisiae mec2-1 strain, at 50.0 µM, active compounds read high
# Outline: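 Cells of the genetically defined mec2-1 yeast strain are incubated with test compound. Inhibition of growth is calculated against vehicle-treated controls.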
# [3] = NCI Yeast Anticancer Drug Screen. Data for the sgs1 mgt1 strain (AID 161);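 also: 0% = growth of cultures given vehicle only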; conditions: S. cerevisiae sgs1 mgt1 strain, at 50.0 µM, active compounds read high
# Outline: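 Mutant yeast exposed to compound; growth scored against vehicle-only wells.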
# [4] = NCI Yeast Anticancer Drug Screen. Data for the cln2 rad14 strain (AID 165);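 also: 0% = growth equal to vehicle treated cultures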; conditions: S. cerevisiae cln2 rad14 strain, at 50.0 µM, active compounds read high
# Outline: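 The screen exposed genetically defined yeast (cln2 rad14) to test compounds and scored growth inhibition relative to vehicle-treated controls.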
# [5] = NCI Yeast Anticancer Drug Screen. Data for the bub3 strain (AID 167); conditions: S. cerevisiae bub3 mutant strain, at 50.0 µM, active compounds read high
# Outline: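 Yeast carrying a defined mutation is treated with each compound, and growth is compared with that of vehicle-exposed cells to give inhibition.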
# [6] = NCI Yeast Anticancer Drug Screen. Data for the mlh1 rad18 strain (AID 175); conditions: S. cerevisiae mlh1 rad18 strain growth inhibition; at 50.0 µM; active compounds read high
# Outline: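 Compound-treated yeast growth, normalised to vehicle controls. Strain bears defined DNA repair mutations.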
Structure (SMILES),growth inhibition [1],growth inhibition [2],growth inhibition [3],growth inhibition [4],growth inhibition [5],growth inhibition [6]
O=C(O)C(O)(c1ccccc1)c1ccsc1 (stereo not drawn),4.45%,2.15%,-8.6%,-28.9%,1.95%,8.8%
O=C1NC(=S)N/C1=C/c1ccccc1O,12.3%,6.65%,-27.6%,-14.8%,-27.7%,-42.4%
C=C(C)[C@H]1Cc2c(ccc3c2O[C@@H]2COc4cc(OC)c(OC)cc4[C@@H]2C3=O)O1,43.5%,19.2%,43.4%,27.8%,49.1%,52.8%
Nc1ccc(CCc2ccc(S(=O)(=O)F)cc2)cc1,94.8% (active),95.9% (active),98.3% (active),92.8% (active),92.7% (active),92.6% (active)
O=NN1CCN(N=O)CC1,4.9%,-0.6%,6.3%,8.95%,-0.6%,28.1%
COc1ccc(-n2c(C)nc3ccccc3c2=O)cc1CN(CCCl)CCCl,4.45%,-3.55%,-8.15%,-22.1%,2.6%,2.3%
ClCCN(CCCl)c1ccc(CCCCN2CCCCC2)cc1,20.2%,23.2%,21.2%,14.2%,19.2%,47%
CCCCCCP(=O)(CCCCCC)CCCCCC (tested in a mixture with another compound),77.3% (active),83.6% (active),87.5% (active),78.6% (active),62%,84.2% (active)
NC1CN2CCC1CC2 (stereo not drawn),9.35%,-7.65%,-14.6%,11.8%,-8.55%,1.15%
Cc1ccc(S(N)(=O)=O)cc1,22%,-5.05%,5.8%,-8.25%,12.8%,18.8%
CC(=O)CC(C)=O.CC(=O)CC(C)=O.[Cl][Sn][c]1ccccc1,40.8%,23.7%,49.6%,8.4%,35.1%,57.5%
CC(=O)OC1CCC2(C)C(CCC3C2CCC2(C)C3CC(CC(=O)O)C2OC(C)=O)C1 (stereo not drawn),16.5%,18.8%,7.3%,-0.5%,3.3%,24%
Cc1ccc(N=C(C(c2ccccc2)c2ccccc2)N(CCCl)CCCl)cc1,24.2%,3.45%,19.9%,13.3%,18.1%,24.1%
CCc1cc[c]([Sb](=[O])([OH])[OH])cc1,3.5%,-7.15%,9.1%,22.5%,4.1%,3.2%
O=C(CI)NCCNC(=O)CI,11.1%,16.2%,21.4%,20.6%,10.6%,39.5%
O=C(O)c1ccccc1/C=N\NC(=S)NC1CN2CCC1CC2 (stereo not drawn),9.45%,6.25%,6.85%,-0.5%,34.6%,-18.6%
O=S(=O)(O)O.[In],22.2%,41.6%,39.1%,10.1%,26.5%,15.1%
O=[N+]([O-])c1cc(S(=O)(=O)F)cc(Cl)c1O,-10.2%,1.6%,2.25%,-3.7%,-2.75%,8.45%
CC(=O)O[C@@]12CO[C@@H]1CC(O)[C@@]1(C)C(=O)[C@H](O)C3=C(C)C(O)C[C@@](O)(C(OC(=O)c4ccccc4)C12)C3(C)C (stereo partly drawn),-12.8%,-28.4%,-12.3%,-5.9%,-29.4%,-8.65%

Structure (SMILES),growth inhibition [1],growth inhibition [2],growth inhibition [3],growth inhibition [4],growth inhibition [5],growth inhibition [6]
O=P(N=C=S)(N=C=S)N=C=S,5.45%,6.6%,9.4%,-11.6%,0.4%,-12.8%
O=[C-]CC(=O)c1ccccc1.O=[C-]CC(=O)c1ccccc1.[Fe+2],-7.85%,3.15%,8.5%,12%,-0.65%,6.15%
O=c1c(O)c(-c2ccccc2)oc2ccccc12,12.6%,14.8%,35.5%,15.6%,42.5%,34.8%
COCC1OC2OC3C(COC)OC(OC4C(COC)OC(OC5C(COC)OC(OC6C(COC)OC(OC7C(COC)OC(OC8C(COC)OC(OC1C(O)C2O)C(O)C8O)C(O)C7O)C(O)C6O)C(O)C5O)C(O)C4O)C(O)C3O (stereo not drawn) (tested in a mixture with another compound),13.2%,-13.6%,-4.6%,20.1%,-18.8%,-64.7%
Cc1nccc2c1[nH]c1ccccc12,6.5%,5.7%,-15.4%,-5.65%,2.5%,2.3%
C(#CP(c1ccccc1)c1ccccc1)c1ccccc1,62.5%,34.5%,74.8% (active),20.1%,76.8% (active),85.5% (active)
C1CCC2[N-]CCCC2C1.C1CCC2[N-]CCCC2C1.[Cl][Pt+2][Cl] (stereo not drawn),42.2%,36%,55.2%,22.9%,59.4%,64.6%
CCCC[S][Sn-]([CH2]CCC)([CH2]CCC)[CH2]CCC,98.7% (active),98.7% (active),99.2% (active),98.5% (active),99% (active),99% (active)
CP(=S)(c1ccccc1)P(C)(=S)c1ccccc1 (stereo not drawn),-15.4%,-19.4%,-17.9%,5.05%,-21.2%,-31%
Nc1ccc2ncccc2c1 (tested in a mixture with another compound),39.2%,97.5% (active),45.5%,56.4%,46.5%,26.2%
CCCC(=O)[O-].CCCC(=O)[O-].NCCN.NCCN.[Co+3].[O-][Cl+3]([O-])([O-])[O-],-18.5%,19.1%,-5.1%,23%,-0.45%,-1.75%
N/C(N=P(c1ccccc1)(c1ccccc1)c1ccccc1)=N\[N+](=O)[O-],11.7%,15.8%,8.35%,4.65%,12.2%,-16.1%
O=C1NC(=O)C(O)(C2=C(O)CCC2=O)C(=O)N1,12.8%,-0.3%,4.9%,-25.6%,13.9%,10.4%
Oc1cc(Cl)ccc1Cl,98.2% (active),99% (active),98.6% (active),96.5% (active),99% (active),98.8% (active)
[Cl][Rh]([Cl])([Cl])[Cl].[NH-]CC[NH-],17.2%,15%,15.7%,-17.4%,-9.95%,8.55%
O.O=[N+]([O-])O.[NH2-].[NH2-].[Pt+2],22.9%,20.4%,8.6%,15.2%,4.55%,31.4%
O=S(OO)c1cc(Cl)c(O)c(Cl)c1 (stereo not drawn),3.5%,-24.1%,-1.55%,7.55%,-10.7%,3.4%
CN(C(=O)COc1ccc([N+](=O)[O-])cc1Cl)c1ccc(S(=O)(=O)F)cc1,13.8%,-1.85%,-10.9%,-10.4%,1.25%,16.5%
[C-]#[O+].[C-]#[O+].[C-]#[O+].[C-]#[O+].[C-]#[O+].[CH3][Sn]([Cl])[c]1ccccc1.[Mn],91.5% (active),96.5% (active),89.7% (active),88.6% (active),96% (active),92.5% (active)
